Sampled rows, rich in hits. Any-hit rate of the full collection: about 16%.
TDP1 inh = qHTS Assay for Inhibitors of Tyrosyl-DNA Phosphodiesterase (TDP1). Tyrosyl-DNA phosphodiesterase 1 (Homo sapiens), Q9NUW8. recombinant TDP1, AlphaScreen DNA substrate cleavage. Potency, µM (doses to about 130 µM), for the others: top-dose activity change, negative = inhibition, actives largely listed as inhibitors. 350,000 tested, 0.28% active. AID 485290, 2010; also: potency is read from the fitted curve at half-maximal effect; % is scaled to controls: 0 for no effect and ±100 for the full control effect; nearly all actives have a fitted effect of over 40% in size
Target sequence (Q9NUW8 whole entry, looked up): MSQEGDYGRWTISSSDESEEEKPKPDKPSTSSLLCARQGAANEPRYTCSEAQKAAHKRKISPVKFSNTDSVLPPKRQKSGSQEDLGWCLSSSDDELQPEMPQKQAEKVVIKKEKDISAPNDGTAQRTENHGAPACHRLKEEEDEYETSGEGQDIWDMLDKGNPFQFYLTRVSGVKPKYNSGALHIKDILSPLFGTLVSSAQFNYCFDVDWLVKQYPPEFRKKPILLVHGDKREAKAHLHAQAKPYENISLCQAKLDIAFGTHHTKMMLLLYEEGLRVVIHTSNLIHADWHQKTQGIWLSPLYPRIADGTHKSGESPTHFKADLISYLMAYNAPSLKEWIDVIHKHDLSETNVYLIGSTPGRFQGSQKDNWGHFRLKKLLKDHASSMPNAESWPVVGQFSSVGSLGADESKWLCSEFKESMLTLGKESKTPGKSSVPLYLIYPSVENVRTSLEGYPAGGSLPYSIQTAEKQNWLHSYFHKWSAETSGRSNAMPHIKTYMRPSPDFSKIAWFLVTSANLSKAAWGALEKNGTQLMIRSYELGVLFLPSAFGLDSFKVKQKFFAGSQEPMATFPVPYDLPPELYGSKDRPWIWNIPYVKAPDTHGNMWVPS
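Tdp1 1 nM final; 15 min RT w/ cpd; substrate 15 nM, 5 min; beads 10 ug/ml, 10 min; AlphaScreen read. Neg ctrl: no enzyme.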
TDP1 cell CPT = qHTS for Inhibitors of human tyrosyl-DNA phosphodiesterase 1 (TDP1): qHTS in cells in presence of CPT | 420,000 tested, 12% active | chicken DT40 Tdp1-/-;hTDP1 cells + 20 nM CPT, ATP luminescence, 48 h | AID 686979, 2013 | Potency, µM (highest dose often 46.2 µM), for inactives: top-dose activity change, negative = growth inhibition, most hits filed as inhibitors; also: potency is read from the fitted curve at half-maximal effect; % is scaled to controls: 0 for no effect and ±100 for the full control effect; nearly all actives have a fitted effect of over 55% in size
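Chicken DT40 Tdp1-/- cells stably complemented with human TDP1 were seeded at 400 cells/well in medium containing 20 nM camptothecin, exposed to pin-transferred compounds, and grown at 37 °C for at least 48 hr. Viability was read as ATP luminescence.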
uPA surface inh = qHTS for Inhibitors of Cell Surface uPA Generation. AID 540303, 2011. 330,000 tested, 0.31% active. cell surface uPA generation assay, qHTS. Potency, µM (titrated, usually from 38.3 µM), inactives show at the highest dose activity change, negative = inhibition, most hits filed as inhibitors; active = well fitted inhibition curve with a large enough effect; inconclusive = small, poorly fitted or top-dose-only effect; inactive = no such curve, though single readings can be large or run the other way; tested in mouse RAW 264.7 cells; also: potency is read from the fitted curve at half-maximal effect; % is scaled to controls: 0 for no effect and ±100 for the full control effect; nearly all actives have a fitted effect of over 55% in size
TDP1 cell noCPT = qHTS for Inhibitors of human tyrosyl-DNA phosphodiesterase 1 (TDP1): qHTS in cells in absence of CPT; DT40 Tdp1-/- hTDP1 cells, no CPT, ATP luminescence, 48 h; 420,000 tested, 15% active; Potency, µM (series often up to 46.2 µM), inactives show top-dose activity change, negative = growth inhibition, usual class: inhibitors; also: potency is read from the fitted curve at half-maximal effect; % is scaled to controls: 0 for no effect and ±100 for the full control effect; nearly all actives have a fitted effect of over 55% in size
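No-CPT arm: Tdp1-/-;hTDP1 DT40 cells (400/well) plus compounds, incubated ≥48 hr at 37 °C. Readout CellTiter-Glo luminescence.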
miR-21 act = qHTS Assay for Modulators of miRNAs and/orActivators of miR-21; HeLa miR-21 FLuc reporter, luciferase, 48 h; Potency, µM (highest dose often 38.3 µM), for inactives: at the top dose activity change, positive = activation, most hits filed as activators; 340,000 tested, under 10 active; AID 2288, 2010;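 also: % of control where 0% means no effect; miR-21 action dims this reporter so a rising signal means less miR-21 action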
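Compounds were titrated across several concentrations (up to approximately 40 uM) and incubated 48 hours with HeLa miR-21-FLuc reporter cells (miR-21 target sequence downstream of FLuc, endogenous miR-21). Readout was firefly luciferase luminescence after lytic detection reagent.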
Active calls of the source: *; u = inconclusive; x = not tested or not shown; [ ] = dose if it differs, or a comment. Unless noted, calls follow the shape of the dose curve; as a rule, active = well fitted curve in the direction sought with a large enough effect; inconclusive = small, poorly fitted or top-dose-only effect, or another doubt; inactive = no such curve, though single readings can be large; an effect the other way counts as inactive or inconclusive.

SMILES	TDP1 inh	TDP1 cell CPT	uPA surface inh	TDP1 cell noCPT	miR-21 act
Cc1cc(=O)oc2ccc(OC(=O)CN3C(=O)c4cccc([N+](=O)[O-])c4C3=O)cc12	0%	5%	-1%	-10%	-20%
O=C(NCc1ccco1)c1cc2nc(-c3ccc4c(c3)OCO4)cc(C(F)(F)F)n2n1	6%	u	-2%	18µM*	-16%
COCCn1c(CN2CCN(C)CC2)nc2c1c(=O)n(C)c(=O)n2C	-2%	4%	-4%	0%	-2%
Cc1ccccc1NC(=O)Nc1nc(CN)cs1	x	16µM*	x	23µM*	x
Cc1ccc(N2CCN(C(=O)N3CCCC3)CC2)cc1C	7%	21µM*	6%	8%	-1%
CC(=O)NC(C)c1cc(Cl)c2cccnc2c1O (configuration not stated)	0%	x	u	x	x
Cc1ccc(CSCc2ccc(C(=O)NC3CC3)o2)cc1	3%	u	-2%	23µM*	0%
COc1cc2nc(N3CCOCC3)nc(NC3CCN(Cc4ccccc4)CC3)c2cc1OC	x	16µM*	x	11µM*	x
COc1ccc(C2COc3cc(O)ccc3C2)c(OC)c1O (configuration not stated)	x	18µM*	u	16µM*	x
O=C(O)CCC(=O)Nc1ccc(-c2nc3ccc(C(=O)c4ccccc4)cc3[nH]2)cc1	x	1%	-2%	4%	-25%
COc1ccc(/C=N/NC(=O)c2cccc(NC(=O)c3ccc(Cl)cc3)c2)c(OC)c1	0%	7%	-6%	u	-26%
Cc1cccc(NC(=O)CN2CCN(C(=O)c3cc(C4CC4)nn3-c3ccccc3)CC2)c1C	x	5%	x	u	x
COc1ccc(CNC(=O)c2c3c(nc4ccccc24)C(=O)N(C2CCCCC2)C3)c(OC)c1	3%	-2%	x	3%	26%
Cc1c(C)n(Cc2ccccc2)c2ccc(C(=O)O)cc12	x	6%	-2%	-14%	x
C#CCSc1n[nH]c(-c2ccco2)n1	1%	-7%	11%	3%	-7%
COc1cc(SC)ccc1C(=O)OC(C)C(=O)Nc1ccc(NC(C)=O)cc1 (configuration not stated)	0%	-7%	-1%	u	0%
COc1ccc(OC)c(N(CC(=O)NCc2ccccc2)S(=O)(=O)c2ccc(OC)c(OC)c2)c1	5%	21µM*	-3%	u	-8%
COCCn1c(CN2CCN(c3cccc(Cl)c3)CC2)nc2c1c(=O)n(C)c(=O)n2C	4%	8.2µM*	u	13µM*	11%
COc1cc(OC)cc(C(=O)Nc2ccccc2C(=O)NC2CC2)c1	0%	u	-8%	16µM*	x
Cn1c(Oc2ccc3c(c2)OCO3)nc2c1c(=O)n(Cc1ccccc1)c(=O)n2C	-12%	u	-1%	u	-1%
NS(=O)(=O)c1ccc(CCNC(=O)COC(=O)C2CCN(c3ccc(C(F)(F)F)cn3)CC2)cc1	x	-31%	2%	-12%	x
CCNS(=O)(=O)c1ccc(CCC(=O)Nc2cc(Cl)ccc2Oc2ccccc2)cc1	4%	u	-12%	u	13%
O=C(CSc1nnc(-c2ccccc2)n1-c1ccccc1)c1ccc[nH]1	3%	u	3%	u	-6%
CC(C)C[C@H]1CNC(=S)N1CC1CCCN1C[C@H](CC(C)C)N1C[C@H](CC(C)C)N(CC2CCCCCC2)C1=S (some centres not stated)	x	18µM*	11%	16µM*	x
Cc1cccc(C(=O)Nc2ccc3nc(SCCOc4ccccc4)sc3c2)c1	-6%	u	x	u	-22%
SMILES	TDP1 inh	TDP1 cell CPT	uPA surface inh	TDP1 cell noCPT	miR-21 act
O=C(COc1ccc(Cl)cc1)NCCc1csc(-c2ccc(F)cc2)n1	5%	16µM*	x	15µM*	-6%
O=C(CSc1nccn1Cc1ccc(F)cc1)Nc1nc2ccccc2s1	11%	18µM*	x	23µM*	17%
CCC(C)Sc1ccc(-c2nc3ccc(C)cn3c2NCc2ccccc2)cc1OC (configuration not stated)	1%	21µM*	5.6µM*	16µM*	x
Oc1c(Cl)cc(Cl)c2cccnc12	14%[56.1 µM]	18µM*	u	8.2µM*	u
CCc1nc2ccc(C(=O)NCCCn3ccnc3)cn2c1N(C)Cc1cc2ccccc2s1	x	u	x	16µM*	x
Cc1cccc(N2CCN(CC(=O)NCc3ccccc3)CC2)c1C	5%	-24%	12%	-23%	0%
CCc1ccc(C(=O)CSc2nc(N)cc(=O)[nH]2)cc1	x	u	1%	u	-6%
Cc1ccc(CN2CCN(Cc3nc(C(C)C)cs3)CC2CCO)cc1 (configuration not stated)	3%	u	-4%	12µM*	1%
COc1ccc(NC(=O)CN2C(=O)COc3ccc(S(=O)(=O)N4CCCCC4)cc32)cc1OC	3%	u	-2%	u	0%
CCCCCCc1ccc(N2C[C@H](CCCCC)[C@@H](CC(=O)NCc3ccc(OC)cc3)C2=O)cc1	x	u	6%	13µM*	-1%
Cc1cc(C(=O)COc2ccc(F)cc2Br)c(C)n1C1CC1	-1%	15µM*	u	10µM*	x
Cc1cc(C)cc(NC(=O)C(Cc2ccccc2)NS(=O)(=O)c2ccc3c(c2)c(=O)n(C)c(=O)n3C)c1 (configuration not stated)	7%	u	x	u	30%
Fc1ccc(CSc2nc3ccccc3[nH]2)c2ccccc12	5%	u	3%	21µM*	-15%
CCOC(=O)C1CCCN(C(=O)c2cccc(N3C(=O)c4ccccc4C3=O)c2)C1 (configuration not stated)	2%	-1%	-5%	-24%	x
Cc1ccc(-c2nnc(SCC(C)C)n2C)cc1	0%	u	-7%	21µM*	-56%
N#CC(C#N)=C1NC2(CCCCC2)Cc2ccccc21	x	-13%	-9%	0%	3%
O=C(Nc1nnc(S(=O)(=O)N2CCCCC2)s1)c1cccc(Br)c1	x	23µM*	10%	15µM*	-4%
Cc1ccc(N(Cc2cc3ccccc3[nH]c2=O)C(=O)c2cccc(Cl)c2)cc1	7%	u	x	u	5%
Cc1ccccc1OCCC(=O)Nc1ccc(S(=O)(=O)N2CCCC2)cc1	x	21µM*	x	15µM*	x
Cc1ccccc1OCC(=O)NCCc1nc2ccccc2[nH]1	5%	-23%	2%	u	-10%
